Measurements as given in PubChem BioAssay.
For part of these data: Measured potencies and affinities stand elsewhere. Active and inactive are the calls of the source.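 How the source made its calls, unless noted: active means calcium signal rise above buffer-control mean plus 5 SD in both duplicates, and also a hit in the primary screen; inactive means the rest.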

Key:
[1] = test system: TRPC4 beta (transient receptor potential cation channel C4), mouse; assay: TRPC4 cation channel opening, retest – cell-based, Fluo4 calcium, HEK293 TRPC4beta/mu-opioid, duplicates, 10 µM, confirmation (AID 2426;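 active means fluorescence ratio normalized to control raised more than 50% in primary screen plus both repeat runs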;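 on activation: percent rise of integrated ratio over buffer wells lacking compound which define 0%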); settings: Fluo4 calcium fluorescence, at 10 µM; hits give high values
[2] = test system: transient receptor potential cation channel C4 beta (TRPC4), mouse; assay: TRPC4 cation channel opening, second retest – cell-based, second round, Fluo4, HEK293 TRPC4beta/mu-opioid, 1 µM, confirmation (AID 2461;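 active means primary screen active and over 50% activation in each of two duplicate runs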;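 on activation: 0% = wells without test compound as baseline of integrated fluorescence ratio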); settings: Fluo4 calcium fluorescence, at 1 µM; hits give high values
[3] = test system: TRPC4 (transient receptor potential cation channel C4 beta), mouse; assay: potentiation of DAMGO EC20 TRPC4 response – cell-based, second round, Fluo-4, HEK293 TRPC4beta/mu-opioid, 1 µM, confirmation (AID 2554;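 active means primary screen hit whose fluorescence ratio, in both repeats, exceeds the weak agonist control mean by 3 SD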); settings: DAMGO EC20, Fluo-4 calcium flux, at 1 µM; hits give high values
[4] = test system: TRPC4 beta (transient receptor potential cation channel C4), mouse; assay: potentiation of DAMGO EC20 TRPC4 response – cell-based, Fluo-4, HEK293 TRPC4beta/mu-opioid, confirmation (AID 2555;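 active means primary screen hit whose calcium fluorescence ratio, in both repeats, exceeds the weak agonist control mean by 3 SD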); settings: DAMGO EC20, Fluo-4 calcium flux, at 10 µM; hits give high values
[5] = target: Short transient receptor potential channel 4 (Mus musculus) (UniProt Q9QUQ5); assay: blockers of DAMGO-evoked TRPC4 calcium flux – cell-based, Fluo4, HEK293 TRPC4beta/mu-opioid, confirmation (AID 2636;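 active means calcium signal cut by more than 3 SD below the full-agonist control yet still positive, in both repeats and the earlier primary screen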); settings: at 10 µM; hits give high values
Sequence of Short transient receptor potential channel 4 (Mus musculus) (Q9QUQ5 whole entry, looked up): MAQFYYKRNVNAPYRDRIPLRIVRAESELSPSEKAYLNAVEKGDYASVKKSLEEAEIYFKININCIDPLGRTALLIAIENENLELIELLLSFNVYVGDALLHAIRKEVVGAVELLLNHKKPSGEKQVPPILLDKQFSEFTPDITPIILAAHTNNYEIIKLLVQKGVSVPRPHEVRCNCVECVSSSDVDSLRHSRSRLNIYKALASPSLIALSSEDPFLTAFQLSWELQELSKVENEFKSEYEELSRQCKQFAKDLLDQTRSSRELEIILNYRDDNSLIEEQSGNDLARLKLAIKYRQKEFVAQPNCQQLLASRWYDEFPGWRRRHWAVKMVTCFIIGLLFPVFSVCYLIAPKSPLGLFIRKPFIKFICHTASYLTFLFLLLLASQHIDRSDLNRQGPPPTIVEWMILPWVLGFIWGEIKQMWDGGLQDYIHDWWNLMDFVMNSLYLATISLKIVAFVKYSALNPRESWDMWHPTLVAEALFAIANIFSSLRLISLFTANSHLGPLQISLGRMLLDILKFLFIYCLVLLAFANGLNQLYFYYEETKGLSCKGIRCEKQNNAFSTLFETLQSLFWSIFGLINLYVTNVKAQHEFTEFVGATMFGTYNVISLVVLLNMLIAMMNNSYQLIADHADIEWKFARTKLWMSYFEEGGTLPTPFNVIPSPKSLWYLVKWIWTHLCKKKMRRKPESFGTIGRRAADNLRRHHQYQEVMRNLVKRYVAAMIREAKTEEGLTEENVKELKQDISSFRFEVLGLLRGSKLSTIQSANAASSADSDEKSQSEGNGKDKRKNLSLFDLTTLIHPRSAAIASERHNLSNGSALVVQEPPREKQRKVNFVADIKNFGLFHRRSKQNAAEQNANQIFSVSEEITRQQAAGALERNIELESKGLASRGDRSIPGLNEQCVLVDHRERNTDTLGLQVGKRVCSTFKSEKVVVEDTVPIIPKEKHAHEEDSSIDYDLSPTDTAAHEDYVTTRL

[6] = target: Short transient receptor potential channel 4 (Mus musculus) (UniProt Q9QUQ5); assay: blockers of DAMGO-evoked TRPC4 calcium flux – cell-based, second round, Fluo4, HEK293 TRPC4beta/mu-opioid, 1 µM, confirmation (AID 2637;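 active means calcium signal ratio cut to more than 3 SD under the fully stimulated control mean yet still positive, in both repeats and the primary screen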); settings: at 1 µM; hits give high values
[7] = target: Short transient receptor potential channel 4 (Mus musculus) (UniProt Q9QUQ5); assay: potentiation of DAMGO-evoked TRPC4 calcium signal – cell-based, HEK293 TRPC4/mu-opioid, Fluo-4 calcium, EC20 DAMGO, dose response (AID 434941;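 active means earlier screen potentiator hit that boosts the TRPC4 ion channel at some dose, with a dose response; inactive means no potentiation, no dose response, or not a prior hit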;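 further: calcium entry triggered by an EC20 dose of DAMGO at the co-expressed mu-opioid receptor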)
[8] = target: Short transient receptor potential channel 4 (Mus musculus) (UniProt Q9QUQ5); assay: block of DAMGO-driven TRPC4 calcium entry – cell-based, HEK293 TRPC4/mu-opioid, Fluo-4 calcium, dose response (AID 434942;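 active means primary screen inhibitor hit that blocks the TRPC4 channel at some tested dose, yielding a dose curve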)
[9] = target: Short transient receptor potential channel 6 (Mus musculus) (UniProt Q61143); assay: TRPC6 blockade by TRPC4 inhibitor hits – cell-based, HEK293, membrane potential dye, duplicate, selectivity assay for TRPC4 inhibitor project, confirmation (AID 434948;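 active means active in primary screen and both duplicates, each dropping signal beyond three positive-control SD with fluorescence still positive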); settings: HEK293 TRPC6, membrane potential dye fluorescence, at 10 µM, stimulated with maximal-effect acetylcholine; hits give high values
Sequence of Short transient receptor potential channel 6 (Mus musculus) (Q61143 whole entry, looked up): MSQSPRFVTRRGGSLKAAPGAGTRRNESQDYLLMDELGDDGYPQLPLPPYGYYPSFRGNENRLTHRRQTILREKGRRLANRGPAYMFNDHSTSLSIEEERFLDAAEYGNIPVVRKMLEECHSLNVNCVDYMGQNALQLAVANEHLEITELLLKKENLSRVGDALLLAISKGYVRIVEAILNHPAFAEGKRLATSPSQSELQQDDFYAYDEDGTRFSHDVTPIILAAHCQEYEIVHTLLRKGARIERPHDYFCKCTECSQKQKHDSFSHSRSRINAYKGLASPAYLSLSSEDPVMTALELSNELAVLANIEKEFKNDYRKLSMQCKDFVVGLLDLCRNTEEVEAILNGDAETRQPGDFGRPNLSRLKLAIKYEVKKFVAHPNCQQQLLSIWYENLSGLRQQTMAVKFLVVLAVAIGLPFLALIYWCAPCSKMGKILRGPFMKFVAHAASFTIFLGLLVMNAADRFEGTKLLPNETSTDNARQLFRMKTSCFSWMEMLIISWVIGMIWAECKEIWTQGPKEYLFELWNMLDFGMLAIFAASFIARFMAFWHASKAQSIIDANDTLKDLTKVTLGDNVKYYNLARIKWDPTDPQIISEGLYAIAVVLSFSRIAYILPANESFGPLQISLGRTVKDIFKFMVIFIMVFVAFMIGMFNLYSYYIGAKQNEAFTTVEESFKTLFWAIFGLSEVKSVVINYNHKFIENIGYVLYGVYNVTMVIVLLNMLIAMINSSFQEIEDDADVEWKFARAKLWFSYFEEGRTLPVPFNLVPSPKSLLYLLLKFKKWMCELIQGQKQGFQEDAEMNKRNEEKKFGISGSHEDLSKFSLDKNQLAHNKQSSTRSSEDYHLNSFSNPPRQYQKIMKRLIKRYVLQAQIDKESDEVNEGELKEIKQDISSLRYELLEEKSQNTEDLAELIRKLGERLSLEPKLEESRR

[10] = target: Short transient receptor potential channel 6 (Mus musculus) (UniProt Q61143); assay: TRPC6 opening by TRPC4 activator hits – cell-based, HEK293, membrane potential dye, duplicate, selectivity assay for TRPC4 activator project, confirmation (AID 434950;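 active means membrane potential signal rise above negative control mean plus 3 SD in both duplicates, also active in the earlier TRPC4 screen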;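 on activation: 0% = buffer only wells and 100% = acetylcholine maximal-effect wells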); settings: HEK293 TRPC6, membrane potential fluorescence, at 10 µM; activation: hits give high values; outcome: activation
[11] = target: Short transient receptor potential channel 6 (Mus musculus) (UniProt Q61143); assay: positive modulators of mouse TRPC6 channel – HEK293 cells, membrane potential dye, duplicate, selectivity assay for TRPC4 potentiator project, confirmation (AID 434952;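 active means compound raising the membrane signal above positive-control mean plus 3 SD in both repeats, and a primary screen hit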); settings: HEK293 TRPC6, membrane potential dye fluorescence, at 10 µM, maximal acetylcholine added after compound; hits give high values
[12] = target: Short transient receptor potential channel 4 (Mus musculus) (UniProt Q9QUQ5); assay: calcium flux activators in TRPC4/5HT1a cells, counter-screen for TRPC4 activator project, cell-based, second counter screen, HEK293 TRPC4/5HT1a, Fluo-4 (AID 434977); settings: Fluo-4 calcium flux, at 10 µM; hits give high values;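 on activation: plate controls were assay buffer for no effect and maximal serotonin response for full effect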
[13] = serotonin-gated TRPC4 signal block – cell-based, second counter screen, HEK293 TRPC4/5HT1a, Fluo-4, counter-screen for TRPC4 inhibitor project, confirmation (AID 434978;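 active means primary screen active whose calcium signal fell more than 3 SD beyond the full-serotonin control mean in both duplicate plates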;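 further: serotonin given first at submaximal then at maximal dose after compound preincubation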); settings: Fluo-4 calcium flux, at 10 µM, serotonin added to trigger calcium flux; hits give high values
[14] = test system: TRPC4 (mouse), co-expressed with 5HT1a in HEK293; assay: enhancement of serotonin-evoked TRPC4 response – cell-based, second counter screen, HEK293 TRPC4/5HT1a, Fluo-4, counter-screen for TRPC4 potentiator project, confirmation (AID 434979;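 active means signal rise over 3 SD above mean of control wells given weak agonist, in both repeats and first screen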); settings: Fluo-4 calcium flux, at 10 µM, serotonin added at its EC20 dose; hits give high values
[15] = nonspecific calcium rise without TRPC4 – cell-based, HEK293 mu-opioid receptor line, counter-screen for TRPC4 activator project, confirmation (AID 449723;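 active means hit in primary screen, with calcium signal over 5 SD above buffer well mean in both duplicates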;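 further: counter screen cells carry the mu-opioid receptor alone and lack TRPC4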); settings: HEK293 mu-opioid cells, Fluo-4 calcium fluorescence, at 10 µM; hits give high values
[16] = nonspecific potentiation of DAMGO calcium response – cell-based, HEK293 mu-opioid receptor line, counter-screen for TRPC4 allosteric potentiator project, confirmation (AID 449724;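 active means calcium signal rise more than 3 SD above the low-dose agonist control mean, in both duplicate plates and the primary screen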); settings: HEK293 mu-opioid receptor cells, Fluo-4 calcium flux, at 10 µM, compound added before EC20 DAMGO stimulus; hits give high values

Cc1ccc2[nH]c3c(N4CCc5ccccc5C4)ncnc3c2c1
inactive: outcome [1] | outcome [2] | outcome [3] | outcome [4] | outcome [5] | outcome [6] | outcome [7] | outcome [8] | outcome [9] | outcome [10] | outcome [11] | outcome [12] | outcome [13] | outcome [14] | outcome [15] | outcome [16]

COc1ccc(C(CNC(=O)c2ccc3c(c2)OCCO3)N(C)C)cc1 (stereo not given)
inactive: outcome [3] | outcome [4] | outcome [5] | outcome [6] | outcome [7] | outcome [8] | outcome [9] | outcome [11] | outcome [12] | outcome [13] | outcome [14] | outcome [15] | outcome [16]
active: activation [1] 153% | activation [2] 123% | activation [10] 49%

Cc1ccc2nc(N(CCCN(C)C)C(=O)c3ccc(S(=O)(=O)N4CCc5ccccc5C4)cc3)sc2c1
active: activation [1] 242% | activation [2] 75% | activation [12] 7.33%
inactive: outcome [3] | outcome [4] | outcome [5] | outcome [6] | outcome [7] | outcome [8] | outcome [9] | outcome [10] | outcome [11] | outcome [13] | outcome [14] | outcome [15] | outcome [16]

COc1ccc(CCN(C)C(=O)C2CCCN(C3CCN(Cc4ccccc4)CC3)C2)cc1OC (stereo not given)
active: activation [1] 143% | activation [2] 64% | activation [10] 50% | activation [12] 28.9%
inactive: outcome [3] | outcome [4] | outcome [5] | outcome [6] | outcome [7] | outcome [8] | outcome [9] | outcome [11] | outcome [13] | outcome [14] | outcome [15] | outcome [16]

CN(C)CCCN(C(=O)c1ccc(S(=O)(=O)N2CCCCCC2)cc1)c1nc2c(F)cc(F)cc2s1
inactive: outcome [2] | outcome [3] | outcome [4] | outcome [5] | outcome [6] | outcome [7] | outcome [8] | outcome [9] | outcome [10] | outcome [11] | outcome [12] | outcome [13] | outcome [14] | outcome [15] | outcome [16]
active: activation [1] 133%

Cc1ccccc1C(=O)NNC(=S)NC(=O)COc1ccccc1
inactive: outcome [2] | outcome [3] | outcome [4] | outcome [5] | outcome [6] | outcome [7] | outcome [8] | outcome [9] | outcome [10] | outcome [11] | outcome [13] | outcome [14] | outcome [16]
active: activation [1] 180% | activation [12] 127% | activation [15] 43.2%

O=C(NCC(c1cccs1)N1CCOCC1)c1ccc(Cl)c([N+](=O)[O-])c1 (stereo not given)
inactive: outcome [2] | outcome [3] | outcome [4] | outcome [5] | outcome [6] | outcome [7] | outcome [8] | outcome [9] | outcome [10] | outcome [11] | outcome [13] | outcome [14] | outcome [15] | outcome [16]
active: activation [1] 135% | activation [12] 21.6%

CCCN(CCC)CCCNC(=O)c1cc2c(-c3ccc(OC)c(OC)c3)nn(C)c2s1
active: activation [1] 97% | activation [2] 78% | activation [12] 38.6%
inactive: outcome [3] | outcome [4] | outcome [5] | outcome [6] | outcome [7] | outcome [8] | outcome [9] | outcome [10] | outcome [11] | outcome [13] | outcome [14] | outcome [15] | outcome [16]

CN(C)C(CNC(=S)Nc1ccc(Cl)cc1)c1cccnc1 (stereo not given)
active: activation [2] 118%
inactive: outcome [1] | outcome [3] | outcome [4] | outcome [5] | outcome [6] | outcome [7] | outcome [8] | outcome [9] | outcome [10] | outcome [11] | outcome [12] | outcome [13] | outcome [14] | outcome [15] | outcome [16]

Cc1csc2c(N3CCN(C(=O)Nc4ccc(Cl)c(Cl)c4)CC3)ncnc12
inactive: outcome [2] | outcome [3] | outcome [4] | outcome [5] | outcome [6] | outcome [7] | outcome [8] | outcome [9] | outcome [10] | outcome [11] | outcome [13] | outcome [14] | outcome [15] | outcome [16]
active: activation [1] 115% | activation [12] 40.3%

Cc1c(Cl)cccc1NC(=S)NCC(c1cccnc1)N(C)C (stereo not given)
active: activation [2] 103% | activation [10] 47.5%
inactive: outcome [1] | outcome [3] | outcome [4] | outcome [5] | outcome [6] | outcome [7] | outcome [8] | outcome [9] | outcome [11] | outcome [12] | outcome [13] | outcome [14] | outcome [15] | outcome [16]

Cc1csc2c(N3CCN(C(=S)Nc4ccc(C(F)(F)F)cc4)CC3)ncnc12
inactive: outcome [3] | outcome [4] | outcome [5] | outcome [6] | outcome [7] | outcome [8] | outcome [9] | outcome [10] | outcome [11] | outcome [13] | outcome [14] | outcome [15] | outcome [16]
active: activation [1] 102% | activation [2] 55% | activation [12] 48.2%

Cc1ccc(-c2nn(-c3cccc(F)c3)cc2CNCc2cccnc2)o1
active: activation [1] 100%
inactive: outcome [2] | outcome [3] | outcome [4] | outcome [5] | outcome [6] | outcome [7] | outcome [8] | outcome [9] | outcome [10] | outcome [11] | outcome [12] | outcome [13] | outcome [14] | outcome [15] | outcome [16]

CCc1cc(OCCN(C)C)ccc1Cl
inactive: outcome [2] | outcome [4] | outcome [5] | outcome [6] | outcome [7] | outcome [8] | outcome [9] | outcome [11] | outcome [13] | outcome [15] | outcome [16]
active: activation [1] 93% | potentiation [3] 47% | activation [10] 39.5% | activation [12] 19.9% | potentiation [14] 37.3%

COCCn1nnnc1C(c1cc2ccc(OC)cc2[nH]c1=O)N1CCN(C2CCCCC2)CC1 (stereo not given)
inactive: outcome [2] | outcome [3] | outcome [4] | outcome [5] | outcome [6] | outcome [7] | outcome [8] | outcome [9] | outcome [11] | outcome [13] | outcome [14] | outcome [15] | outcome [16]
active: activation [1] 133% | activation [10] 37.5% | activation [12] 13.6%
